Experimental data taken from ChEMBL document CHEMBL3988442, “University of Dundee, Small-Polar-MMV Screening Library” (2021).

Tests used:
[1] = target: T1, Aspartate--tRNA(Asp/Asn) ligase (Mycobacterium tuberculosis (strain ATCC 25618 / H37Rv)) (UniProt P9WFW3); assay: Assay for Asp RNA synthetase-1 from Mycobacterium tuberculosis; assay type: functional; parameters: scale not given: direction of the effect not stated beside the values; conditions: 30 µM; also: in the data most compounds retested in dose-response had high values
T1 sequence (whole entry): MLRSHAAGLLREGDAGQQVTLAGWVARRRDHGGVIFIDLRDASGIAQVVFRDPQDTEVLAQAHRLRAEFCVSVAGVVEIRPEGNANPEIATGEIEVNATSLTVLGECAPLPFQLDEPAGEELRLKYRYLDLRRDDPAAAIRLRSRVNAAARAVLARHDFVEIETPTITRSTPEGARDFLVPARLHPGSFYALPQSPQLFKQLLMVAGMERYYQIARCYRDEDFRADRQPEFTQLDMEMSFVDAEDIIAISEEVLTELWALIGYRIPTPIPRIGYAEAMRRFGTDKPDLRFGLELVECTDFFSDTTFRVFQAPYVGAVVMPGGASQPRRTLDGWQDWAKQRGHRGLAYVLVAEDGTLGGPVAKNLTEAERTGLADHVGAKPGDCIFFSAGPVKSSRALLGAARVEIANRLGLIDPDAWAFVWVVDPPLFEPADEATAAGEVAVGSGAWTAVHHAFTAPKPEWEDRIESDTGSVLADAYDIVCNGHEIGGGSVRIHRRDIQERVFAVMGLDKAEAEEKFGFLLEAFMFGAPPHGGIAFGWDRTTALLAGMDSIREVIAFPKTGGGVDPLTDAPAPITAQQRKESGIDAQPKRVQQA

[2] = target: Shiga toxin 2 (Escherichia coli O157:H7) (UniProt P09385+P09386); assay: E. coli 0.157:H7 Shiga Toxin SOP - stx2 screening assay; assay type: functional; parameters: scale not given: direction of the effect not stated beside the values; conditions: 30 µM

| Structure (SMILES) | Percent Effect [1] | Percent Effect [2] |
| --- | --- | --- |
| Cc1cc(C)nc(CCNC(=O)[C@H]2CNC[C@@H](C(=O)N3CCCC3)C2)n1 | -2.14% | -37.4% |
| CCc1noc(C(C)N2CCC(NC(=O)c3ccc(C)s3)CC2)n1 (stereo unspecified) | 5.23% | -30.1% |
| O=C(c1ccco1)N1CCC2(CCOC2)C1 (stereo unspecified) | 2.53% | -46.7% |
| CCC(C)(C)NC(=O)Cn1nc(C)nc1-c1cccc(C)c1 | 1.4% | 5.46% |
| COCCOc1cccc(C(=O)N2CCCC(n3cccn3)C2)c1 (stereo unspecified) | 1.18% | -14.5% |
| CCc1nccn1C1CCCN(C(=O)c2ccc(C(=O)NC)nc2)C1 (stereo unspecified) | 2.25% | 2.77% |
| Cc1ccc(NCc2cncc3c2CCN(C(=O)C2CC=CC2)C3)nn1 | 6.32% | -38% |
| Cc1cnn(CCNCc2nnc(C3CC3)o2)c1 | 4.75% | -42.1% |
| Cn1c(Cn2cccn2)nnc1C1CCN(Cc2cccnc2N)CC1 | -5.74% | -18.3% |
| CN(Cc1ccccn1)C1COC2(CCN(Cc3nccs3)CC2)C1 (stereo unspecified) | -4.31% | -5.28% |
| Cc1cnn(CC2CCCN2C(=O)c2nccc3ccccc23)c1 (stereo unspecified) | 3.06% | 28% |
| CCS(=O)(=O)N1CCc2c(cccc2NC(=O)NCCOC)C1 | 5.42% | 6.78% |
| OCC1CCCN1c1cc(NCCc2c[nH]c3ccccc23)ncn1 (stereo unspecified) | 11.5% | -28.9% |
| O=C(c1ccc(C2CCCO2)s1)N1CCN(c2ccccc2F)CC1 (stereo unspecified) | 1.1% | -30.2% |
| CN(C)CC1CN(c2ncnc3[nH]ccc23)CCO1 (stereo unspecified) | -0.0146% | -33.5% |
| COc1ccc(C(=O)N2CC[C@H](CO)[C@H](O)C2)c(C)c1 | -1.53% | 9.86% |
| CC(C)N1CCC(N2CCN(C3CCC3)CC2CCO)CC1 (stereo unspecified) | -3.4% | -0.0599% |
| Cc1cc(C)n(CC2CN(Cc3nc(-c4ccoc4)no3)CCO2)n1 (stereo unspecified) | 5.71% | 28.8% |
| COc1cccc(CN2CCCCCC2c2cccc(C)c2)c1O (stereo unspecified) | -0.481% | -68.7% |
| COc1cc(C)nc(N2CCN(C(=O)c3ccc[nH]3)CC2)n1 | 1.55% | 11.2% |
| Cn1ccc(CN2CCC(NC(=O)Cc3ccccc3)CC2)cc1=O | -3.72% | 8% |
| O=C1CC(c2ccncc2)C2(CCN(C(=O)c3ccc[nH]3)CC2)N1 (stereo unspecified) | -0.81% | -8.09% |
| CC(C(=O)N1CCCC1)N1CCC(c2nccn2Cc2cscn2)CC1 (stereo unspecified) | 1.8% | -3.75% |
| COCC(C)N(C)C(=O)c1nc(S(C)(=O)=O)n2ccccc12 (stereo unspecified) | -0.433% | -13.2% |
| COCCOCC(=O)Nc1ccc(Br)cc1F | -5.06% | -5.97% |
| Cc1cccc(Nc2nccnc2C2CCCN2CC(=O)N(C)C)n1 (stereo unspecified) | -7.13% | -29.9% |
| CC(C)c1n[nH]c(C2CN(C(=O)c3cccc4cn[nH]c34)CCO2)n1 (stereo unspecified) | 7.47% | 9.23% |
| Cc1ccc(C(=O)N2CCN(CCCSCC#N)CC2)o1 | 3.17% | -67.1% |
